Assay outcomes as filed in PubChem.
ULK1 inh = human ULK1 kinase inhibition, primary screen; AlphaScreen Atg13 phosphorylation by ULK1, luminescence; O75385; 30,000 tested, 1.9% active; inhibition, % at 5.96 µM; AID 1259251; in the data active means inhibition above about 43%;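 further: 0% = median of compound wells and 100% = no enzyme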
ASK1 inh = inhibitors of human ASK1 kinase | AlphaScreen MKK6 phosphorylation by ASK1, luminescence | inhibition, % at 7.44 µM | 22,000 tested, 0.99% active | AID 1159602; in the data active means inhibition above about 35%;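 further: 0% = median of compound wells and 100% = no enzyme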
* marks the source's active call; other numbers are inactive results; . = no result shown. The list is not random: actives were taken first. Their share in the collection is about 2.4%.

SMILES	ULK1 inh	ASK1 inh
c1cncc(Nc2nc(Nc3ccc(N4CCOCC4)cc3)c3ncn(-c4ccsc4)c3n2)c1	49*	29
CCNc1cc(C(=O)Nc2ccc(N3CCOCC3)cc2)ccn1	31	10
Cc1cnc(Nc2ncccn2)nc1NC1CC1	16	-22
CC(C)n1cnc2c(NCCO)nc(N3CCc4ccccc4C3)nc21	-2	3
COc1cc2nc(Nc3ccncc3)nc(Nc3ccc(NC(C)=O)cc3)c2cc1OC	-15	8
FC(F)(F)c1cnc(Nc2ccccn2)cc1Nc1ccccn1	50*	17
Nc1cccc(-c2nc(NCc3ccccc3)c3ncn(C4CCCCC4)c3n2)c1	-2	7
CC(C)N(CCNc1cc(NC2CCN(Cc3ccccc3)CC2)nc(N)n1)C(C)C	2	-12
CC(N)(Cc1ccc(O)c(O)c1)C(=O)O (configuration not stated)	85*	.
FC(F)(F)c1ccc(Cn2cnc3c(Nc4ccccc4)nc(Nc4ccc(N5CCOCC5)cc4)nc32)cc1	-18	28
c1cc(Nc2nc(NC3CC3)c3ncn(-c4ccsc4)c3n2)ccn1	-3	-3
N#Cc1cc(-c2ccnc(Nc3ccc(-c4nn[nH]n4)cc3)n2)ccc1N1CCC(O)CC1	75*	-31
c1cncc(CNc2nc(NCc3cccnc3)c3ncn(C4CCCCC4)c3n2)c1	3	4
CCCNc1ccnc(Nc2cccc(N(C)C)c2)n1	13	22
COc1ccc(Nc2ncc(-c3ccccc3)cn2)cc1	4	.
CN1CCN(C(=O)c2ccc(-c3cccc(C(=O)NCc4ccccc4)n3)cc2)CC1	70*	15
Cc1ncn(-c2ccc(Nc3ncc(C)c(Nc4ccccc4C(N)=O)n3)cc2)n1	72*	1
Cc1cnc(Nc2ccc(-n3ccnc3)cc2)nc1NCCCN1CCCC1=O	69*	-9
c1ccc(CN2CCC(Nc3nc(Nc4ccc(N5CCOCC5)cc4)nc4c3ncn4-c3ccccc3)CC2)cc1	7	32
N#Cc1cc(-c2ccnc(Nc3ccc(-n4cnc(N5CCOCC5)n4)cc3)n2)ccc1N1CCC(O)CC1	49*	-15
Nc1cccc(-c2ccc(C(=O)NCCc3ccc(O)cc3)s2)c1	43*	7
Cc1cncc2cccc(NC3CCN(C(=O)[C@H](C)O)CC3)c12	10	-9
CCNc1nc2ccc(C(=O)NCCc3ccc(OC)cc3)cc2s1	-4	2
CNC(=O)c1cc(N2CCOCC2)ccc1Nc1cc(Nc2ccc3c(c2)CC(=O)N3)ncc1C(F)(F)F	82*	0
CC(CNc1nccc(Nc2ccncn2)n1)c1cccs1 (configuration not stated)	44*	10
SMILES	ULK1 inh	ASK1 inh
FC(F)(F)c1cccc(CNc2ccnc(NCCN3CCOCC3)n2)c1	-12	-27
CC(=O)Nc1ccc(Nc2cc(C)nc(N3CCc4ccccc4C3)n2)cc1	-9	8
Cc1cc(N)nc(-c2ccc(C(=O)NC3CC3)cc2)n1	56*	3
O=C1CCCN1CCCNc1ccnc(Cl)n1	1	-3
CCCc1nc(C(C)(C)O)c(C(=O)OCc2oc(=O)oc2C)n1Cc1ccc(-c2ccccc2-c2nn[nH]n2)cc1	-4	.
COc1cc2nc(Nc3ccncn3)nc(Nc3cc(OC)c(OC)c(OC)c3)c2cc1OC	-7	13
COc1cccc(CNS(=O)(=O)c2ccc(-c3ncnc4[nH]cc(C)c34)cc2)c1	59*	0
Cn1cc(-c2ccc3cnc(Nc4ccc(-n5cnc(-c6ccccn6)n5)cc4)nc3c2)cn1	17	8
Fc1cc(-c2ccnc(Nc3ccc(-n4cnc(-c5cncc(Cl)c5)n4)cc3)n2)cc(N2CCOCC2)c1	0	-3
c1cc(-c2cn[nH]c2)cc(Nc2ccc(N3CCOCC3)cc2)n1	27	-2
CC(C)n1cnc2c(Nc3ccc(N4CCOCC4)cc3)nc(Nc3ccc4ncccc4c3)nc21	29	12
NC1=NC(=O)/C(=C\c2cccn2-c2ccc([N+](=O)[O-])cc2)S1	39	.
c1ccc2[nH]c(CNc3nc(Nc4ccc(-n5ccnc5)cc4)nc4c3ncn4-c3ccsc3)nc2c1	37	1
c1ccc(CN2CCC(Nc3nc(Nc4ccncc4)nc4c3ncn4C3CCCCC3)CC2)cc1	1	9
Cn1nccc1Nc1ccc(-n2cc(CC(=O)Nc3ccc4c(c3)OCO4)c3ccccc32)nn1	30	21
CCCNc1nc(Nc2ccc(N3CCOCC3)cc2)nc2cc(OC)c(OC)cc12	9	30
c1cncc(-c2nc(-c3ccncc3)cc(N3CCC4(CC3)OCCO4)n2)c1	-3	.
COc1cc(Nc2nc(N3CCN(c4ccccn4)CC3)nc3c2ncn3CCN2CCCC2=O)cc(OC)c1OC	-9	-1
COc1ccc(CCNC(=O)c2ccc3nc(Br)sc3c2)cc1	9	-7
CN(/C=C/C(=C\C=[N+](C)c1ccccc1)OCCCS(=O)(=O)O)c1ccccc1	2	.
Cc1ncn(-c2ccc(Nc3nccc(-c4ccc(S(C)(=O)=O)c(N5CCOCC5)c4)n3)cc2)n1	2	-11
c1ccc(Nc2ccc3c(-c4ccccc4)n[nH]c3c2)cc1	-29	2
CNC(=O)c1ccccc1Nc1cc(Nc2ccc(N3CCOCC3)cc2F)ncc1C(F)(F)F	89*	-1
O=C(NC1CC1)c1cccc(NS(=O)(=O)c2ccc(-c3ncnc4[nH]ccc34)cc2)c1	44*	8
CC(C)N(CCNC(=O)C1CCN(c2ccc(N3CCCC3CO)nn2)CC1)C(C)C (configuration not stated)	56*	2
SMILES	ULK1 inh	ASK1 inh
CS(=O)(=O)Nc1cccc(-c2ccnc(Nc3cccc(S(N)(=O)=O)c3)n2)c1	26	-1
CCOc1c(C)cnc2c1c(=O)n(Cc1ccccn1)c(=O)n2C	-10	.
OCC1CCCN1c1nc(Nc2ccc(N3CCOCC3)cc2)c2ncn(-c3ccccc3)c2n1 (configuration not stated)	61*	-37
CCOc1ccc(-c2cc(=O)c3cc(NC(=O)c4ccc(OC)c(OC)c4)ccc3o2)cc1	7	.
CC(C)n1cnc2c(Nc3ccc4c(c3)OCO4)nc(Nc3ccccc3)nc21	0	21
Cc1cc(Nc2ccc(N3CCOCC3)cc2)nc(N2CCc3ccccc3C2)n1	-3	58*
CCN(CC)C(=O)C1CCCN(c2cc(C(=O)Nc3ccccc3)ccn2)C1 (configuration not stated)	-2	6
COc1cc(Nc2nc(Nc3ccccn3)ncc2C)cc(OC)c1OC	51*	-9
O=C(NCc1nc2ccccc2[nH]1)c1ccnc(-c2csc3ccccc23)c1	2	-11
c1ccc(Nc2nccc(NCc3cccnc3)n2)nc1	14	-9
OCC1CCCN1c1nccc(NCc2cccc(C(F)(F)F)c2)n1 (configuration not stated)	1	-9
COc1ccc(Nc2nc(NCc3cccc(C(F)(F)F)c3)c3cc(OC)c(OC)cc3n2)cc1	-26	2
CC(C)n1cnc2c(NC3CC3)nc(Nc3ccc(N4CCOCC4)cc3)nc21	20	-3
O=C(Nc1ccc2[nH]ncc2c1)[C@H](O)c1ccccc1	49*	-5
CC(C)n1cnc2c(NCc3cccc(C(F)(F)F)c3)nc(Nc3cccnc3)nc21	-7	-3
CS(=O)(=O)c1cccc(N2CCN(Cc3cccc(C(F)(F)F)c3)C2=O)c1	0	.
Cc1ncn(-c2ccc(Nc3ncc4cccc(-c5cn[nH]c5C)c4n3)cc2)n1	55*	-21
CCCNC(=O)c1cccc(NC2CCC(O)CC2)n1 (configuration not stated)	2	-12
O=C(NC1CC1)c1ccnc(Nc2ccc3ncccc3c2)c1	5	-15
